These results are taken from ChEMBL document CHEMBL4513216, “Probing the Open Global Health Chemical Diversity Library for Multistage-Active Starting Points for Next-Generation Antimalarials” (ACS Infect Dis, 2020).

Screen size: about 69,000 compounds; about 8,600 (12%) showed an effect of 50% or more. The sample as a whole holds a higher share of strong results than the screen did.

The test system of the test is Plasmodium berghei. The test is described as follows: Screen against P. berghei liver stage (PbLuc), transformed with Luciferase, at 10uM. The format is functional, HepG2. As to conditions: tested at 10 uM.
For the molecule `CCS(=O)(=O)CCNC(=O)NC(C)c1ccc(C)s1` (configuration not stated), the INHIBITION is on record as 17%. As to `CN(CCc1ccccc1)c1cnn(CC(=O)N2CCSCC2)c(=O)c1`, the INHIBITION is given as 38.5%.

For the molecule `Fc1cccc(CN2C[C@@H]3CN(Cc4ccccn4)C[C@@H]3C2)c1`, the INHIBITION is reported as 18.6%. `CCOc1ccc(CNCCCn2ccnc2)cc1Cl`: the INHIBITION came to -32.1%. On to `CCCN1CCN(C(=O)c2cncnc2C)[C@H]2CS(=O)(=O)C[C@H]21`, for which the INHIBITION is 51.2%. With `CCc1nc(NC2CCCN(C(=O)c3cccs3)C2)c2cnn(C)c2n1` (configuration not stated), the INHIBITION is 32.8%.

As to `CN(c1nccc(-c2cnc3sccn3c2=O)n1)C1CCCCC1`, the INHIBITION is listed as 18.9%.

`Cc1cc(O)n(-c2ccc3nnc(C)n3n2)n1`: the INHIBITION was 6.83%.

As for `Cc1ccc(CN2CC[C@H]3OCC[C@@H](C(=O)NCC4CC4)[C@@H]3C2)s1`, the INHIBITION is on record as 5.96%. Under `Cc1nn(C)c(C)c1OCC(=O)NCC(O)Cc1ccccc1` (configuration not stated) stands 67.4%; under `CN(CCC(N)=O)Cc1cc(Br)cs1`, 24%. Under `CN1CCC2(CC1)CN(C(=O)c1cccnc1)Cc1ccccc12` stands 33.4%; under `CCO[C@H]1CC[C@H]2[C@@H]1OCCN2C(=O)COc1ccccc1`, 62%. Under `CC(C)N1CCO[C@H]2CN(C(=O)c3ccoc3)C[C@H]21` stands 38.7%. Consider `CNC(=O)C1CCC2(CCN(c3nncs3)CC2)CO1` (configuration not stated), for which the INHIBITION was 61.9%. For `Cc1cc(C)cc(OCC(=O)N2CCC2)c1`, the INHIBITION stood at -5.22%.

Regarding `CC(NC(=O)CCOc1ccc(F)cc1)c1nnc2n1CCCCC2` (configuration not stated), the INHIBITION came out at 28.8%. Under `NC(=O)c1cccc(CCNCc2cnc(-c3cccs3)s2)c1` stands 74%. Take `O=C1NCC2(CCCN(C(=O)c3csc(-c4cccs4)n3)C2)O1` (configuration not stated): the INHIBITION is listed as 22%. Under `Cc1cncc(C2CCCN(C(=O)c3scnc3C)C2)n1` (configuration not stated) stands 51.7%. For the molecule `CC(C)c1ncncc1C(=O)NCCN1CCCC1`, the INHIBITION was found to be 29%. Under `Cc1cc(C)n(CC2CCCN2C(=O)c2ccnc(N(C)C)c2)n1` (configuration not stated) stands 3.73%; under `CCOCC1c2c(ncn2C)CCN1C(=O)c1cnc(C)cn1` (configuration not stated), 57.5%. Under `CC(C)C(C)NC(=O)Nc1ccc(CS(=O)(=O)C(C)C)cc1` (configuration not stated) stands -4.68%; under `O[C@@H]1CC(CNCc2cccc(Cl)c2)(COc2cccnc2)C[C@@H]1O` (some centres not stated), 37.4%; under `COc1ccc2c(c1)OCC(CNC(=O)c1ccc3[nH]nnc3c1)C2` (configuration not stated), 4.52%. Under `CCc1cc(N2CCC(Nc3ccc(Cl)cn3)CC2)ncn1` stands 84.6%. `O=C(CC1[C@H]2CN(Cc3ccc(F)cc3)C[C@@H]12)N1CCCC1` (some centres not stated): the INHIBITION is -7.28%. Under `c1nc(N2CCCC(Cn3cncn3)C2)c2ccsc2n1` (configuration not stated) stands -17.3%; under `CCSc1ccc(C(=O)N2CC[C@](C)(O)[C@H](C)C2)s1`, -5.12%; under `CCc1noc(CCC(=O)N2CCC(c3ccn[nH]3)C2)n1` (configuration not stated), 10.97%. `COc1ccc(CNCC2CNc3cc(C)nn3C2)cn1` (configuration not stated): the INHIBITION worked out at -6.185%. Under `CN(Cc1n[nH]c2c1CCCCC2)C(=O)c1cc(-c2cccn2C)n[nH]1` stands -89.3%.

On to `COC(=O)c1ccc(C)c(N2CCNC2=O)c1`, for which the INHIBITION amounted to 34%. Under `CN(Cc1ccccc1)CC(C)(C)NC(=O)c1ccc(C(N)=O)cn1` stands 52.2%.

With `CC(C)C(=O)N1CC[C@H]2N(C)CC[C@@]2(C(=O)Nc2ccccc2)CC1`, the INHIBITION is reported as 44.8%. Under `CCc1ncc2c(n1)CN(Cc1nc(-c3ccoc3)no1)CC2` stands 27.8%; under `COc1ccc(CNCc2nnc3n2CC(C(F)(F)F)CC3)cc1` (configuration not stated), 27.5%. For the molecule `CCc1cnc(CN(C)C(C)C(=O)N2CCc3ccccc3C2)s1` (configuration not stated), the INHIBITION is 62%. Under `CC(N)C(=O)N1CCC(Oc2cccc(C(F)(F)F)c2)CC1` (configuration not stated) stands 26.6%; under `CCn1nc(CC(C)C)cc1C(=O)N1CC[C@@H](O)C1`, 26.8%.

Regarding `Cc1cc(CNc2nccc(N)n2)c2[nH]c(C)c(C)c2c1`, the INHIBITION came to 66.9%.

As to `Cc1nc(CNC(=O)NCc2cccnc2N(C)C)cs1`, the INHIBITION was -27.8%.

For `COc1ccc(Oc2cccnc2)cc1CN1CCCC1`, the INHIBITION is on record as 49.4%. Consider `CC(C)c1n[nH]c(C2CN(CCc3cccs3)CCO2)n1` (configuration not stated), for which the INHIBITION is -21.9%. Under `Cc1cnn(CCNCc2nc(-c3ccsc3)oc2C)c1` stands 47.4%. Under `COc1ccccc1CC(=O)N1CCCC(CNS(C)(=O)=O)C1` (configuration not stated) stands 4.623%. Take `CSc1ccsc1C(=O)NS(=O)(=O)c1cccc(C#N)c1`: the INHIBITION is on record as 16.9%. Consider `CCO[C@@H]1CC[C@H]2[C@H]1OCCN2C(=O)c1nn(C)c2ccccc12`, for which the INHIBITION was determined as 22.6%. Under `CCN(CC)CCCNCc1cc2cccc(C)c2[nH]c1=O` stands -36.4%. Under `Cc1cc(F)ccc1CN1CCC(O)(CN2CCCCC2)C1` (configuration not stated) stands -10.4%; under `Cc1noc(C)c1CN1C[C@@H](OCc2ccccn2)[C@H]2OCCC[C@H]21`, -14.4%; under `COc1cccc(CNc2cnn(C)c(=O)c2Cl)c1`, 49.6%. Consider `CN(C)C(=O)c1cccc(CN2CCOC(Cn3cccn3)C2)c1` (configuration not stated), for which the INHIBITION is listed as -2.33%.

On to `CCOC(=O)C1=NOC(Cc2cc(OC)c3c(c2)OCO3)C1` (configuration not stated), for which the INHIBITION turned out to be 60%. Turning to `O=C(c1cccnc1)N1CCC2(CCN(C(=O)c3ccco3)CC2)C1`, the INHIBITION is recorded as 59.3%. `CN1CC2(CCCN(Cc3cccc(Oc4ccccc4)c3)C2)OC1=O` (configuration not stated): the INHIBITION is 42.5%. Under `O=C(CCN1CCCC1)Nc1c2c(cc3c1CCC3)CCC2` stands 6.29%; under `Cc1ccc(Cn2cc(C)c(N)n2)cc1`, 8.53%; under `CC(C)c1ccc(OCCNC(=O)CN2CCN(C)CC2C)cc1` (configuration not stated), 32.7%. Turning to `Cc1cc(C)n(CC2CCCCN2CC(=O)Nc2nncs2)n1` (configuration not stated), the INHIBITION came out at 11.1%. Under `O=C(c1ccncc1F)N1CCc2ncnc(N3CCOCC3)c2CC1` stands 5.44%; under `CCS(=O)(=O)NC1CCc2c(ccc(=O)n2CC2CC2)C1` (configuration not stated), 35.7%.

In the case of `CCC(=O)NCCc1cc2nc(-c3ccncc3)ccn2n1`, the INHIBITION was 21.4%. In the case of `COc1cccc(C(=O)N2CCN(Cc3nc(C(C)C)no3)CC2)c1`, the INHIBITION is on record as 43.3%. Under `CCC[C@H]1CN(Cc2cscn2)C[C@@H]1NC(=O)C1(COC)CCC1` stands 48.5%. Take `CC(C)c1cc(C(=O)N2CCN(CC3CC3)[C@@H]3CS(=O)(=O)C[C@@H]32)on1`: the INHIBITION is listed as 42.1%.
